# ± gives the standard deviation of the averaged measurements. About 6,500 targets were measured; listed, in parts, are those with the largest changes and a random draw of the rest.
# Compound: Nc1ncnc2c1ncn2[C@@H]1O[C@H](COP(=O)(O)OP(=O)(O)OP(=O)(O)O)[C@@H](O)[C@H]1O [adenosine triphosphate]
# Assay: NP40-soluble protein abundance relative to vehicle (solubility fold change) (ratio); higher = more soluble protein in presence of ATP
# Outline: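 Values are fold changes against the detergent-processed vehicle, based on vsn-normalised intensities. Jurkat crude lysate was treated at eight concentrations from 0.1 to 10 mM (10 min at room temperature, then 3 min at 37 °C), solubilised with 0.8% NP40 and benzonase, ultracentrifuged and analysed by TMT-labelled LC-MS/MS over three independent experiments.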
# UniProt Q8NC42, sequence (Q8NC42 whole entry, one chain of several): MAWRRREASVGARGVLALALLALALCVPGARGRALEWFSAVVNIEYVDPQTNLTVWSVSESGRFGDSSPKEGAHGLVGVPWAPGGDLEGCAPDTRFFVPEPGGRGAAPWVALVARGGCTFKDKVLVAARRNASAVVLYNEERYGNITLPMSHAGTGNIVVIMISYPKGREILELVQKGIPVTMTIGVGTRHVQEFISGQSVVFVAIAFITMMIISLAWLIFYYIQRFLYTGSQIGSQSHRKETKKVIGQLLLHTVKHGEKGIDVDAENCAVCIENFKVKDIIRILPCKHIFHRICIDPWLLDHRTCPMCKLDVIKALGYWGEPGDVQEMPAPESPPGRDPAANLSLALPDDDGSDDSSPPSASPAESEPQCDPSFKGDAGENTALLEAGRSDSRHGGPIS
# UniProt Q86YR5, sequence (Q86YR5 whole entry, one chain of several): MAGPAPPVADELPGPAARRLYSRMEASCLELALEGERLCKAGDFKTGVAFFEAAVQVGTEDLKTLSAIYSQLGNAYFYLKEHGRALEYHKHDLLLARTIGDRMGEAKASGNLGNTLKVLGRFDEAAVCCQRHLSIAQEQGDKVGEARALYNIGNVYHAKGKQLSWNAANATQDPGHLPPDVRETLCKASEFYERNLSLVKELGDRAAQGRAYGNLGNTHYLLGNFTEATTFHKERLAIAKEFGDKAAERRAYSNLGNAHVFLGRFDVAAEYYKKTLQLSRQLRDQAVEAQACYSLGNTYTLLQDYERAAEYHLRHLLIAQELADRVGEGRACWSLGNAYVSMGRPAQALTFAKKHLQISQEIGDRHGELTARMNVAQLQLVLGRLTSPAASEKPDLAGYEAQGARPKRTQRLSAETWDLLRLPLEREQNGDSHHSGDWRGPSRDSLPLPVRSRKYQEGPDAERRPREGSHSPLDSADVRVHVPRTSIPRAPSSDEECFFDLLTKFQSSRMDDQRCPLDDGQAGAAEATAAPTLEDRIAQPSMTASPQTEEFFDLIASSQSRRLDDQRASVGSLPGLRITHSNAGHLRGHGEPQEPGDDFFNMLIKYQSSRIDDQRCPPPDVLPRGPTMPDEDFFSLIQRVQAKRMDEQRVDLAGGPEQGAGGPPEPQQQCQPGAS
# UniProt O14776, sequence (O14776 whole entry): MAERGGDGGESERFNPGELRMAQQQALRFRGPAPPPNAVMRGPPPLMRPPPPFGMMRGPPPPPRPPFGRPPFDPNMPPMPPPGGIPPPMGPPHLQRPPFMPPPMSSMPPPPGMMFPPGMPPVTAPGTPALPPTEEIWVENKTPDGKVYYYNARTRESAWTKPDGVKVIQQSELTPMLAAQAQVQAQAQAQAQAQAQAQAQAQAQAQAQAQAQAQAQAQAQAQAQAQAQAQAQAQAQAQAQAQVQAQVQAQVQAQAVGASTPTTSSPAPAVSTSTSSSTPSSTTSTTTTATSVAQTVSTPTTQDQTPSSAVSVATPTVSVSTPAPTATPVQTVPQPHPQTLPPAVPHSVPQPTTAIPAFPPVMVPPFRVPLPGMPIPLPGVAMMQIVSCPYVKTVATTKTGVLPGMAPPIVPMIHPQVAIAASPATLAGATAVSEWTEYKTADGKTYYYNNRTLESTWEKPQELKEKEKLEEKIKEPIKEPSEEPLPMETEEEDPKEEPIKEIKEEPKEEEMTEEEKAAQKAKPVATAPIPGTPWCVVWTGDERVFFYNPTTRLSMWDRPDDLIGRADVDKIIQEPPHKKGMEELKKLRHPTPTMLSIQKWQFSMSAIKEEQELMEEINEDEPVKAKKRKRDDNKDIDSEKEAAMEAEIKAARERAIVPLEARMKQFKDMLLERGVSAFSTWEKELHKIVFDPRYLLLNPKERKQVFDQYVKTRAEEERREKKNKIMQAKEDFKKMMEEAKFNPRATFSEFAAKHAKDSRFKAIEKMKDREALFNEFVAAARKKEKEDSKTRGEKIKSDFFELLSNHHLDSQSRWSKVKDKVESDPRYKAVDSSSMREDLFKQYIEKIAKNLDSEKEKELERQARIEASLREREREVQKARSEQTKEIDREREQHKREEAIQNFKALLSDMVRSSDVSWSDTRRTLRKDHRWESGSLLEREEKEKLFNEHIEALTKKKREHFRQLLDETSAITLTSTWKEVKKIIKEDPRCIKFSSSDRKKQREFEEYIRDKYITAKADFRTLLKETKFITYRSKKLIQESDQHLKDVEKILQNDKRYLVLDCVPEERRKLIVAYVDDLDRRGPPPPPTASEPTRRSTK
# UniProt O75081, sequence (O75081 whole entry): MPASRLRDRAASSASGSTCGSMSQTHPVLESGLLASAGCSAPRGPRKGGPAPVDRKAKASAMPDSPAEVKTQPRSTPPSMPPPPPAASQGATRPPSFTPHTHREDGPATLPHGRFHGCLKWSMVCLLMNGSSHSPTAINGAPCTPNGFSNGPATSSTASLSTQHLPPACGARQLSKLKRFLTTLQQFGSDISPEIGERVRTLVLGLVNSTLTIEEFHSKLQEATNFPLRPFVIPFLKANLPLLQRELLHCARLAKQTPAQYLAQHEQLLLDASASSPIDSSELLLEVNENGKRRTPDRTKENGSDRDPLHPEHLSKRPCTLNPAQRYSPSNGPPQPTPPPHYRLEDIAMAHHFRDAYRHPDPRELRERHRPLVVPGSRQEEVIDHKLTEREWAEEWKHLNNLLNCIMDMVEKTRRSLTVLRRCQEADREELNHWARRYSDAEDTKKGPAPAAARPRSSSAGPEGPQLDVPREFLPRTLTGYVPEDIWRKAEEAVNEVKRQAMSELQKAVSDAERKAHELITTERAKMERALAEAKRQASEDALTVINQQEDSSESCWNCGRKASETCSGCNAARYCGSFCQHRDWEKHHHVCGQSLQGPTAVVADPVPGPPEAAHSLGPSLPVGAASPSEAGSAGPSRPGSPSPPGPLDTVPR
# UniProt P78537, sequence (P78537 whole entry, one chain of several): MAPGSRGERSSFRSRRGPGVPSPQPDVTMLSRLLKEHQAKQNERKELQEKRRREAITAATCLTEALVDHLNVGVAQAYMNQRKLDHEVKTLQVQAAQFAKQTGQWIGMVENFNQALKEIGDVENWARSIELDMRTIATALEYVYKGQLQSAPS
# UniProt O15169, sequence (O15169 whole entry): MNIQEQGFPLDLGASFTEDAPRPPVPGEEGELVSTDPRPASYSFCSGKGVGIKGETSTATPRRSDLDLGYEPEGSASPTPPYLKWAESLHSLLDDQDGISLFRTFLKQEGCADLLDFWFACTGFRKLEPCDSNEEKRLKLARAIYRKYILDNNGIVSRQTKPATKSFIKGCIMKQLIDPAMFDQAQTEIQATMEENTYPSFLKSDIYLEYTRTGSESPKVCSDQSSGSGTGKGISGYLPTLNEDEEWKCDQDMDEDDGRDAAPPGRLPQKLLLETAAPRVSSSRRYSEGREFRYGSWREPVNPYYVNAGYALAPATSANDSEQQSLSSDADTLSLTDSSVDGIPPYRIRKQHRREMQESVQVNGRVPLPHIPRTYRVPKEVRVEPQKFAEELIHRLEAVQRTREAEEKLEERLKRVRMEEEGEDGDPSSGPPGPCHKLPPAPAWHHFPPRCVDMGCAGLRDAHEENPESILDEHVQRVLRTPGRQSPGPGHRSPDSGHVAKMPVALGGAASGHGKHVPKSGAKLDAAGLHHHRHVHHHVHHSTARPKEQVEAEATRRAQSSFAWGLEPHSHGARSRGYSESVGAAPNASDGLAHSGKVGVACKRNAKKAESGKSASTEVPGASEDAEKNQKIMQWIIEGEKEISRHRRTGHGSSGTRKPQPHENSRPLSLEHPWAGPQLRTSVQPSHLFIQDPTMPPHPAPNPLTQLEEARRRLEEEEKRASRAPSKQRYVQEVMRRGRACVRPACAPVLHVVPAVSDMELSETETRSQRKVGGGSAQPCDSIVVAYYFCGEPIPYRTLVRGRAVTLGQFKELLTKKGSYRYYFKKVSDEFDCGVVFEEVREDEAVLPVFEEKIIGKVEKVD
# UniProt Q6VN20, sequence (Q6VN20 whole entry, one chain of several): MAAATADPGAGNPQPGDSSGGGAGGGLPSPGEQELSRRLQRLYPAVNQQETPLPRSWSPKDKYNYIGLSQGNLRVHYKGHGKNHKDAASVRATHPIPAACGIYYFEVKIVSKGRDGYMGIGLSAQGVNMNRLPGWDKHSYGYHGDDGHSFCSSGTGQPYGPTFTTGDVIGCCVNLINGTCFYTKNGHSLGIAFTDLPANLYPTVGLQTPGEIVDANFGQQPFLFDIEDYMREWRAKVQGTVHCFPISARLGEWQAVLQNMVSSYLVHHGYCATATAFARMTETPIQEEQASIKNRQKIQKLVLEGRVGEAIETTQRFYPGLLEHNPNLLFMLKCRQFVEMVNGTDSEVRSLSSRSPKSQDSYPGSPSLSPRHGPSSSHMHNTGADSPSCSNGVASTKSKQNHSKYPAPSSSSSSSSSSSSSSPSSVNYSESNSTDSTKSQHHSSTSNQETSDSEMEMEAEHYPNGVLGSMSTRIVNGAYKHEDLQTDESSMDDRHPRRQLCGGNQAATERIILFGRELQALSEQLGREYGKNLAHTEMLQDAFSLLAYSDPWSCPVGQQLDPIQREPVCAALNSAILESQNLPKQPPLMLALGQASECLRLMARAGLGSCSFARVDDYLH
# UniProt O75131, sequence (O75131 whole entry): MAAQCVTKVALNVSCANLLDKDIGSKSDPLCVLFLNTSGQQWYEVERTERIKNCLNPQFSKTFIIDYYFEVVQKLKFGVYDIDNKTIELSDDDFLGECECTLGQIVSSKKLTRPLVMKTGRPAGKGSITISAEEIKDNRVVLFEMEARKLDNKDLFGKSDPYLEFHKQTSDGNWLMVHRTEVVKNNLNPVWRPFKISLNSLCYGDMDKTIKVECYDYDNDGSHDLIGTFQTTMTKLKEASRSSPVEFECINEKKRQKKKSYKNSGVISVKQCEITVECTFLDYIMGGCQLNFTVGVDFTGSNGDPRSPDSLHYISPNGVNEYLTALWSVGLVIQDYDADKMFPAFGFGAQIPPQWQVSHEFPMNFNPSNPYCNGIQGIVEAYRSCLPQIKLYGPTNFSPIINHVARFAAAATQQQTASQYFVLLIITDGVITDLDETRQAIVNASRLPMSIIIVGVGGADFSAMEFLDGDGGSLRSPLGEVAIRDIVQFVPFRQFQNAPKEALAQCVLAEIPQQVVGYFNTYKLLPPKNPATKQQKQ
Target,NP40-soluble protein abundance (concentration: 1mM),NP40-soluble protein abundance (concentration: 2mM),NP40-soluble protein abundance (concentration: 4mM),NP40-soluble protein abundance (concentration: 6mM),NP40-soluble protein abundance (concentration: 8mM),NP40-soluble protein abundance (concentration: 10mM)
UniProt O75081|O75081-2|O75081-4,0.943 ± 0.039,0.9218 ± 0.0052,0.907 ± 0.052,0.888 ± 0.14,0.888 ± 0.082,0.97 ± 0.089
SPTLC1 (UniProt O15269),0.993 ± 0.026,0.998 ± 0.032,0.997 ± 0.027,0.93 ± 0.096,0.998 ± 0.024,1 ± 0.049
I3L0L6|Q9H6Y7 (UniProt Q9H6Y7),0.901 ± 0.033,0.93 ± 0.016,0.896 ± 0.051,0.962 ± 0.064,0.921 ± 0.066,0.864 ± 0.065
E9PDF6|O43795 (UniProt O43795),2.78 ± 0.047,2.71 ± 0.065,2.65 ± 0.15,2.65 ± 0.21,2.82 ± 0.17,2.67 ± 0.12
E9PJN1|O75676|O75676-2 (UniProt O75676),1.36 ± 0.22,2.6 ± 1.5,1.34 ± 0.17,1.35 ± 0.17,1.31 ± 0.26,1.38 ± 0.13
TRIM38 (UniProt O00635),0.949 ± 0.053,1 ± 0.018,0.988 ± 0.041,0.955 ± 0.046,0.986 ± 0.034,0.993 ± 0.045
PDXK (UniProt O00764),1.02 ± 0.12,0.987 ± 0.058,1.01 ± 0.066,0.935 ± 0.14,0.989 ± 0.058,0.981 ± 0.051
B1AK44|Q9UI95 (UniProt Q9UI95),0.999 ± 0.022,0.937 ± 0.037,0.978 ± 0.024,1.01 ± 0.087,1.05 ± 0.086,0.993 ± 0.059
B7ZBK4|Q92664 (UniProt Q92664),1.02 ± 0.021,1.03 ± 0.035,1 ± 0.042,0.9904 ± 0.0034,0.989 ± 0.026,0.976 ± 0.053
A0A0A0MSK4|Q86YR5|Q86YR5-4 (UniProt Q86YR5),0.972 ± 0.037,0.99 ± 0.074,0.9991 ± 0.0089,1.018 ± 0.0076,0.96 ± 0.021,0.981 ± 0.05
NUDT21 (UniProt O43809),1.95 ± 0.11,2.06 ± 0.064,2.18 ± 0.1,2.25 ± 0.052,2.31 ± 0.1,2.213 ± 0.019
J3QL71|Q96FV2 (UniProt Q96FV2),0.96 ± 0.029,0.97 ± 0.011,0.98 ± 0.025,0.944 ± 0.019,0.959 ± 0.032,0.984 ± 0.015
B4DEN4|E7EV05|E9PFU9|Q8WV99|Q8WV99-2 (UniProt Q8WV99),0.955 ± 0.084,0.953 ± 0.046,0.943 ± 0.059,0.958 ± 0.066,0.91 ± 0.037,0.902 ± 0.062
PSMD12 (UniProt O00232),0.938 ± 0.063,0.894 ± 0.035,0.863 ± 0.015,0.843 ± 0.025,0.898 ± 0.031,0.885 ± 0.035
J3QTA6|Q9BRQ6 (UniProt Q9BRQ6),0.958 ± 0.12,0.921 ± 0.073,0.897 ± 0.087,0.925 ± 0.13,0.918 ± 0.093,0.874 ± 0.067
A0A0A0MTB8|Q8NI36 (UniProt Q8NI36),1.21 ± 0.057,1.37 ± 0.057,1.68 ± 0.13,1.86 ± 0.23,2.12 ± 0.14,2.17 ± 0.17
D0EV57|P01889|P10321|P13746-2|P16188|P30493|P30499|P30504|P30505|P30508|P30685|Q29865|Q29963|Q5SRN5|Q6DU44|Q8MH48|A0A140T912|E9PIB1|O19617|Q29940|Q29718 (UniProt Q29718+Q29940+E9PIB1+Q8MH48+Q6DU44+Q5SRN5+D0EV57+P01889+P10321+P30505+P13746+P30499+P16188+P30493+Q29865+P30504+P30508+P30685+O19617+Q29963),0.961 ± 0.026,0.9786 ± 0.0089,0.9485 ± 0.0059,0.977 ± 0.013,0.949 ± 0.022,0.96 ± 0.015
K7EIY6|Q9BV68-2 (UniProt Q9BV68),1 ± 0.15,0.967 ± 0.095,0.991 ± 0.11,1 ± 0.1,0.969 ± 0.034,0.92 ± 0.11
A0A0B4J1Z1|C9JAB2|Q16629|Q16629-2|Q16629-3|Q16629-4 (UniProt Q16629),1.7 ± 0.28,1.77 ± 0.28,1.89 ± 0.28,2.04 ± 0.31,1.98 ± 0.38,2.09 ± 0.36
I3L448|Q5TC12 (UniProt Q5TC12),0.982 ± 0.049,0.985 ± 0.028,0.983 ± 0.046,0.998 ± 0.04,0.96 ± 0.04,0.952 ± 0.022
CPNE3 (UniProt O75131),0.969 ± 0.067,0.983 ± 0.052,0.954 ± 0.054,0.903 ± 0.1,0.951 ± 0.024,0.96 ± 0.024
UniProt E9PSI1,0.9713 ± 0.0047,0.986 ± 0.015,0.981 ± 0.015,0.939 ± 0.037,0.958 ± 0.044,0.96 ± 0.04
H3BSH7|Q969X6|Q969X6-3 (UniProt Q969X6),1.1 ± 0.14,1.21 ± 0.03,1.26 ± 0.058,1.425 ± 0.0083,1.46 ± 0.084,1.78 ± 0.047
UniProt O15392|O15392-2,0.961 ± 0.1,2.09 ± 1.6,1.13 ± 0.09,1.23 ± 0.031,1.26 ± 0.092,1.31 ± 0.16
E9PEB9|Q03001|Q03001-3 (UniProt Q03001),0.92 ± 0.1,0.924 ± 0.041,0.942 ± 0.081,0.959 ± 0.15,0.899 ± 0.09,0.968 ± 0.056
G8JLQ3|P78537|P78537-2 (UniProt P78537),0.965 ± 0.12,0.88 ± 0.076,0.834 ± 0.1,0.861 ± 0.12,0.816 ± 0.032,0.702 ± 0.15
C9JRD2|C9JXB9|P25686|P25686-2 (UniProt P25686),0.969 ± 0.038,0.956 ± 0.019,0.956 ± 0.022,0.971 ± 0.06,0.973 ± 0.016,0.977 ± 0.025
F6S7C4|Q8NEM7|Q8NEM7-2|Q8NEM7-3|R4GND2 (UniProt Q8NEM7),1.09 ± 0.12,1.15 ± 0.1,1.14 ± 0.093,1.12 ± 0.13,1.16 ± 0.093,1.2 ± 0.11

Target,NP40-soluble protein abundance (concentration: 1mM),NP40-soluble protein abundance (concentration: 2mM),NP40-soluble protein abundance (concentration: 4mM),NP40-soluble protein abundance (concentration: 6mM),NP40-soluble protein abundance (concentration: 8mM),NP40-soluble protein abundance (concentration: 10mM)
K7ES61|Q9BYD3 (UniProt Q9BYD3),1.02 ± 0.079,0.942 ± 0.099,0.907 ± 0.091,0.827 ± 0.14,0.892 ± 0.19,0.895 ± 0.17
D6REA1|Q9H173|D6RIU8 (UniProt Q9H173),0.922 ± 0.083,0.938 ± 0.046,0.92 ± 0.083,0.929 ± 0.11,0.917 ± 0.063,0.8663 ± 0.0052
A0A0U1RRK1|F6XEV2|Q9BPX6|Q9BPX6-3|Q9BPX6-2 (UniProt Q9BPX6),1.01 ± 0.073,1.01 ± 0.045,1.04 ± 0.038,1.05 ± 0.067,1.07 ± 0.066,1.08 ± 0.058
M0R042|P04350 (UniProt P04350),1.01 ± 0.089,0.962 ± 0.037,1.02 ± 0.034,0.934 ± 0.058,1.02 ± 0.018,0.955 ± 0.071
E9PRY8|P29692|P29692-2|P29692-3|P29692-4 (UniProt P29692),0.959 ± 0.054,0.931 ± 0.034,0.894 ± 0.03,0.912 ± 0.091,0.88 ± 0.042,0.865 ± 0.015
MAN2B1 (UniProt O00754),0.94 ± 0.027,0.948 ± 0.017,0.957 ± 0.023,0.887 ± 0.057,0.917 ± 0.038,0.93 ± 0.018
F8WCD0|Q8NC42 (UniProt Q8NC42),0.964 ± 0.023,0.992 ± 0.013,1.08 ± 0.076,1.03 ± 0.029,0.945 ± 0.021,1 ± 0.076
URB1 (UniProt O60287),1.29 ± 0.067,1.41 ± 0.043,1.65 ± 0.057,1.7 ± 0.12,1.94 ± 0.12,2.15 ± 0.084
UniProt O15169|O15169-2,1.05 ± 0.17,0.887 ± 0.14,0.982 ± 0.19,1.07 ± 0.18,1 ± 0.047,1.15 ± 0.21
UniProt O14776|O14776-2,0.972 ± 0.011,0.9735 ± 0.0036,0.959 ± 0.024,1.03 ± 0.021,1.01 ± 0.024,1.02 ± 0.013
E9PHG5|Q6UW02 (UniProt Q6UW02),1.11 ± 0.13,1.02 ± 0.16,1.04 ± 0.13,1.02 ± 0.17,1.02 ± 0.1,0.993 ± 0.086
UniProt O14662-2|O14662-4|O14662-5,0.98 ± 0.066,0.94 ± 0.042,0.993 ± 0.044,0.974 ± 0.037,0.983 ± 0.034,0.921 ± 0.068
E7EX59|E9PDR0|P05166|P05166-2|E7EUY3 (UniProt P05166),0.992 ± 0.049,0.971 ± 0.02,0.968 ± 0.012,0.973 ± 0.046,0.998 ± 0.033,0.979 ± 0.03
B4DHE8|Q96DH6 (UniProt Q96DH6),1.02 ± 0.045,1.02 ± 0.058,0.994 ± 0.065,0.993 ± 0.08,0.983 ± 0.071,0.972 ± 0.079
F8W9X7|Q567U6 (UniProt Q567U6),0.974 ± 0.012,0.962 ± 0.017,0.959 ± 0.024,0.935 ± 0.015,0.951 ± 0.016,0.943 ± 0.028
F8W060|Q9BZF1 (UniProt Q9BZF1),0.936 ± 0.018,0.933 ± 0.035,0.939 ± 0.018,0.927 ± 0.046,0.964 ± 0.013,0.959 ± 0.045
G3XAG1|Q96ME7|Q96ME7-3 (UniProt Q96ME7),1.34 ± 0.038,1.407 ± 0.0052,1.58 ± 0.019,1.71 ± 0.061,1.88 ± 0.046,2.06 ± 0.081
E9PLK3|P55786 (UniProt P55786),1.02 ± 0.12,0.997 ± 0.09,0.976 ± 0.065,0.927 ± 0.13,0.999 ± 0.073,0.974 ± 0.057
G3V0H0|O43913|O43913-2 (UniProt O43913),1.03 ± 0.12,1.01 ± 0.097,1.02 ± 0.08,1 ± 0.13,1.08 ± 0.078,1.02 ± 0.061
A0A0D9SEU5|Q6VN20|Q6VN20-3|R4GMX8 (UniProt Q6VN20),0.968 ± 0.017,0.944 ± 0.05,0.979 ± 0.02,0.996 ± 0.11,0.935 ± 0.028,0.951 ± 0.036
B4DT96|C9JYA1|O15504|O15504-2 (UniProt O15504),0.985 ± 0.095,1.21 ± 0.19,1.29 ± 0.17,1.43 ± 0.42,1.42 ± 0.26,1.77 ± 0.49
G3V0I5|P49821|P49821-2 (UniProt P49821),0.986 ± 0.025,0.96 ± 0.02,0.944 ± 0.033,0.94 ± 0.056,0.962 ± 0.052,0.953 ± 0.046
F5GWN5|O00750 (UniProt O00750),0.994 ± 0.022,1.03 ± 0.025,1.05 ± 0.013,1.02 ± 0.039,1.03 ± 0.028,1.03 ± 0.051
A0A0A6YYA7|Q12851|Q12851-2 (UniProt Q12851),1.02 ± 0.026,1 ± 0.044,1.03 ± 0.063,0.994 ± 0.079,0.994 ± 0.026,0.998 ± 0.027
MYO1G (UniProt B0I1T2),3.09 ± 0.27,3.32 ± 0.48,3.48 ± 0.58,3.19 ± 0.4,3.7 ± 0.64,3.52 ± 0.5
A0A0J9YW36|Q9NZ72|Q9NZ72-2 (UniProt Q9NZ72),1.03 ± 0.25,1.21 ± 0.52,0.979 ± 0.12,1.18 ± 0.36,0.945 ± 0.1,0.863 ± 0.05
G5E9W3|Q9UKF6 (UniProt Q9UKF6),1.09 ± 0.073,1.1 ± 0.029,1.14 ± 0.025,1.11 ± 0.048,1.14 ± 0.029,1.18 ± 0.052
